Experimental data published in the supplement of paper PMC4466140.

B1: unnamed (peptide)
chain: PVLPPPRSPNRPTLS

target: AgAbp1; assay: SPOT peptide array binding signal intensity (averaged, normalized) (arbitrary units (background-subtracted, floor 0; scale differs between SH3 domains)); higher = stronger binding of the SH3 domain to the peptide
Procedure: (§1)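 GST-tagged SH3 domains from S. cerevisiae (Sc), A. gossypii (Ag), C. albicans (Ca) and S. pombe (Sp) were incubated at 10 ug/ml overnight at 4 C on cellulose SPOT membranes carrying 292 synthetic 15-mer peptides mined from the S. cerevisiae proteome (cysteines replaced by serines). Binding was detected with anti-GST antibody, HRP secondary and chemiluminescence, quantified with Genespotter, and reported as normalized spot intensities averaged over biological replicates.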

Binder	SPOT peptide array binding signal intensity
B1	24

target: AgBbc1; assay: as above
Procedure: as §1

Binder	SPOT peptide array binding signal intensity
B1	700

target: AgBem1-D1; assay: as above
Procedure: as §1

Binder	SPOT peptide array binding signal intensity
B1	43

target: AgBzz1-D1; assay: as above
Procedure: as §1

Binder	SPOT peptide array binding signal intensity
B1	20

target: AgBzz1-D2; assay: as above
Procedure: as §1

Binder	SPOT peptide array binding signal intensity
B1	1

target: AgCyk3; assay: as above
Procedure: as §1

Binder	SPOT peptide array binding signal intensity
B1	≤ 0

target: AgFus1; assay: as above
Procedure: as §1

Binder	SPOT peptide array binding signal intensity
B1	≤ 0

target: AgHof1; assay: as above
Procedure: as §1

Binder	SPOT peptide array binding signal intensity
B1	9

target: AgHse1; assay: as above
Procedure: as §1

Binder	SPOT peptide array binding signal intensity
B1	≤ 0

target: AgLsb1; assay: as above
Procedure: as §1

Binder	SPOT peptide array binding signal intensity
B1	1

target: AgLsb4; assay: as above
Procedure: as §1

Binder	SPOT peptide array binding signal intensity
B1	369

target: AgMyo5; assay: as above
Procedure: as §1

Binder	SPOT peptide array binding signal intensity
B1	15.5

target: AgNbp2; assay: as above
Procedure: as §1

Binder	SPOT peptide array binding signal intensity
B1	1.5

target: AgRvs167; assay: as above
Procedure: as §1

Binder	SPOT peptide array binding signal intensity
B1	5.67

target: AgSho1; assay: as above
Procedure: as §1

Binder	SPOT peptide array binding signal intensity
B1	≤ 0

target: AgSla1-D1-D2; assay: as above
Procedure: as §1

Binder	SPOT peptide array binding signal intensity
B1	≤ 0

target: AgSla1-D3; assay: as above
Procedure: as §1

Binder	SPOT peptide array binding signal intensity
B1	0.5

target: CaAbp1-D1; assay: as above
Procedure: as §1

Binder	SPOT peptide array binding signal intensity
B1	418

target: CaAbp1-D2; assay: as above
Procedure: as §1

Binder	SPOT peptide array binding signal intensity
B1	79

target: CaBbc1; assay: as above
Procedure: as §1

Binder	SPOT peptide array binding signal intensity
B1	1660

target: CaBem1-D1; assay: as above
Procedure: as §1

Binder	SPOT peptide array binding signal intensity
B1	31

target: CaBzz1-D1; assay: as above
Procedure: as §1

Binder	SPOT peptide array binding signal intensity
B1	264

target: CaBzz1-D2; assay: as above
Procedure: as §1

Binder	SPOT peptide array binding signal intensity
B1	56

target: CaCyk3; assay: as above
Procedure: as §1

Binder	SPOT peptide array binding signal intensity
B1	67

target: CaFus1; assay: as above
Procedure: as §1

Binder	SPOT peptide array binding signal intensity
B1	≤ 0

target: CaHof1; assay: as above
Procedure: as §1

Binder	SPOT peptide array binding signal intensity
B1	2

target: CaHse1; assay: as above
Procedure: as §1

Binder	SPOT peptide array binding signal intensity
B1	1.5

target: CaLsb1; assay: as above
Procedure: as §1

Binder	SPOT peptide array binding signal intensity
B1	≤ 0

target: CaLsb4; assay: as above
Procedure: as §1

Binder	SPOT peptide array binding signal intensity
B1	1570

target: CaMyo5; assay: as above
Procedure: as §1

Binder	SPOT peptide array binding signal intensity
B1	2.5

target: CaNbp2; assay: as above
Procedure: as §1

Binder	SPOT peptide array binding signal intensity
B1	126

target: CaRvs167; assay: as above
Procedure: as §1

Binder	SPOT peptide array binding signal intensity
B1	114

target: CaRvs167-3; assay: as above
Procedure: as §1

Binder	SPOT peptide array binding signal intensity
B1	16.5

target: CaSho1; assay: as above
Procedure: as §1

Binder	SPOT peptide array binding signal intensity
B1	≤ 0

target: CaSla1-D1-D2; assay: as above
Procedure: as §1

Binder	SPOT peptide array binding signal intensity
B1	110

target: CaSla1-D3; assay: as above
Procedure: as §1

Binder	SPOT peptide array binding signal intensity
B1	≤ 0

target: ScAbp1; assay: as above
Procedure: as §1

Binder	SPOT peptide array binding signal intensity
B1	47.5

target: ScBbc1; assay: as above
Procedure: as §1

Binder	SPOT peptide array binding signal intensity
B1	186

target: ScBem1-D1; assay: as above
Procedure: as §1

Binder	SPOT peptide array binding signal intensity
B1	3.5

target: ScBzz1-D1; assay: as above
Procedure: as §1

Binder	SPOT peptide array binding signal intensity
B1	20

target: ScBzz1-D2; assay: as above
Procedure: as §1

Binder	SPOT peptide array binding signal intensity
B1	10

target: ScCyk3; assay: as above
Procedure: as §1

Binder	SPOT peptide array binding signal intensity
B1	≤ 0

target: ScFus1; assay: as above
Procedure: as §1

Binder	SPOT peptide array binding signal intensity
B1	≤ 0

target: ScHof1; assay: as above
Procedure: as §1

Binder	SPOT peptide array binding signal intensity
B1	63

target: ScHse1; assay: as above
Procedure: as §1

Binder	SPOT peptide array binding signal intensity
B1	≤ 0

target: ScLsb1; assay: as above
Procedure: as §1

Binder	SPOT peptide array binding signal intensity
B1	284

target: ScLsb2; assay: as above
Procedure: as §1

Binder	SPOT peptide array binding signal intensity
B1	4

target: ScLsb3; assay: as above
Procedure: as §1

Binder	SPOT peptide array binding signal intensity
B1	4370

target: ScLsb4; assay: as above
Procedure: as §1

Binder	SPOT peptide array binding signal intensity
B1	372

target: ScMyo3; assay: as above
Procedure: as §1

Binder	SPOT peptide array binding signal intensity
B1	150

target: ScMyo5; assay: as above
Procedure: as §1

Binder	SPOT peptide array binding signal intensity
B1	14.5

target: ScNbp2; assay: as above
Procedure: as §1

Binder	SPOT peptide array binding signal intensity
B1	16

target: ScPex13; assay: as above
Procedure: as §1

Binder	SPOT peptide array binding signal intensity
B1	47

target: ScRvs167; assay: as above
Procedure: as §1

Binder	SPOT peptide array binding signal intensity
B1	1120

target: ScSho1; assay: as above
Procedure: as §1

Binder	SPOT peptide array binding signal intensity
B1	7

target: ScSla1-D1-D2; assay: as above
Procedure: as §1

Binder	SPOT peptide array binding signal intensity
B1	483

target: ScSla1-D3; assay: as above
Procedure: as §1

Binder	SPOT peptide array binding signal intensity
B1	12.5

target: SpAbp1-D1; assay: as above
Procedure: as §1

Binder	SPOT peptide array binding signal intensity
B1	70

target: SpBbc1; assay: as above
Procedure: as §1

Binder	SPOT peptide array binding signal intensity
B1	26

target: SpBzz1-D1; assay: as above
Procedure: as §1

Binder	SPOT peptide array binding signal intensity
B1	295

target: SpBzz1-D2; assay: as above
Procedure: as §1

Binder	SPOT peptide array binding signal intensity
B1	≤ 0

target: SpCyk3; assay: as above
Procedure: as §1

Binder	SPOT peptide array binding signal intensity
B1	1

target: SpHof1; assay: as above
Procedure: as §1

Binder	SPOT peptide array binding signal intensity
B1	7.5

target: SpHof1-2; assay: as above
Procedure: as §1

Binder	SPOT peptide array binding signal intensity
B1	12.5

target: SpHof1-3; assay: as above
Procedure: as §1

Binder	SPOT peptide array binding signal intensity
B1	46.5

target: SpHse1; assay: as above
Procedure: as §1

Binder	SPOT peptide array binding signal intensity
B1	108

target: SpLsb1; assay: as above
Procedure: as §1

Binder	SPOT peptide array binding signal intensity
B1	866

target: SpLsb4; assay: as above
Procedure: as §1

Binder	SPOT peptide array binding signal intensity
B1	3730

target: SpMyo1; assay: as above
Procedure: as §1

Binder	SPOT peptide array binding signal intensity
B1	71.2

target: SpNbp2; assay: as above
Procedure: as §1

Binder	SPOT peptide array binding signal intensity
B1	8

target: SpPex13; assay: as above
Procedure: as §1

Binder	SPOT peptide array binding signal intensity
B1	≤ 0

target: SpRvs167; assay: as above
Procedure: as §1

Binder	SPOT peptide array binding signal intensity
B1	1240

target: SpSla1-D1-D2; assay: as above
Procedure: as §1

Binder	SPOT peptide array binding signal intensity
B1	≤ 0

target: SpSla1-D3; assay: as above
Procedure: as §1

Binder	SPOT peptide array binding signal intensity
B1	≤ 0
